Experimental data taken from PubChem BioAssay (NCATS).
Records with an inconclusive call do not appear. The source made the active and inactive calls. The call rests on the fitted dose curve; in most records, active means well fitted curve in the direction sought with a large enough effect; inconclusive means small, poorly fitted or top-dose-only effect, or another doubt; inactive means no such curve, though single readings can be large; an effect the other way counts as inactive or inconclusive.

How the values were obtained:
[1] = Cellular Toxicity (caspase-3) Mesangial (AID 660); details: mesangial cells, normalized: DMSO 0%, 100 µM tamoxifen 100%; at 91.7 µM (top of the series);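 further: combined caspase 3 and 7 activity read by Caspase-Glo luminescence; cells exposed to compound for 16 h before the caspase read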
In short: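 Seed cells derived from normal human renal glomeruli, incubate 5 h, add compounds across concentrations and incubate 16 h at 37 °C. Caspase 3/7 activation is then quantified by luciferase light, with AC50 derived by Hill modeling.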

[2] = Cellular Toxicity (caspase-3) SK-N-SH (AID 661);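 further: 0% = DMSO basal and 100% = 10 µM staurosporine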
In short: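 Cells were seeded and incubated 5 hr at 37 °C, dosed with compound over a concentration range for 16 hr, then given Caspase-Glo 3/7 reagent for 1 hr at room temperature before luminescence reading.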

[3] = Cellular Toxicity (caspase-3) H-4-II-E (AID 663); details: H-4-II-E rat hepatoma, scaled: DMSO 0%, 100 µM tamoxifen 100%; at 92.2 µM (top of the series);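 further: cells exposed to compound for 16 hr before readout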
In short: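 Caspase 3/7 activation measured in H-4-II-E cells in complete culture medium after 16 hr treatment at 37 °C, using luciferase-coupled substrate readout; AC50 values come from Hill-equation fits of normalized concentration-response data.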

[4] = Cellular Toxicity (caspase-3) Hek293 (AID 664); details: HEK293 caspase-3 activation, DMSO = 0%, 100 µM tamoxifen = 100%; at 92.2 µM (top of the series);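 further: cells exposed to compound for 16 h at 37 °C before readout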
In short: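 qHTS, HEK293 (human embryonic kidney), 16 h cpd exposure in complete medium. Caspase-3/7 activation = luminescence increase; normalized to DMSO/100 uM tamoxifen; Hill-fit AC50.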

[5] = Cellular Toxicity (caspase-3) N2a (AID 665);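 further: compound exposure lasted 16 h at 37 °C before readout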
In short: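 Caspase-3/7 activation, measured as increased luminescence from aminoluciferin release, is quantified in mouse N2a cells exposed to compounds for 16 h. Values are normalized to DMSO and 10 uM staurosporine, with AC50 derived by Hill modelling.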

[6] = Cellular Toxicity (caspase-3) NIH 3T3 (AID 666);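 further: caspase signal read after 16 h compound exposure; 0% = DMSO basal and 100% = 100 µM tamoxifen stimulation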
In short: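 Cells were plated at 1000 per well and incubated 5 hr at 37°C, then compound was added for 16 hr. Caspase-Glo 3/7 reagent followed for 20 min at room temperature before luminescence was read.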

[7] = Cellular Toxicity (caspase-3) Renal Proximal Tubule (AID 667); details: Potency: caspase-3 activation;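 further: cells exposed to compound for 16 hours at 37 °C before detection; 0% = DMSO basal and 100% = 10 µM staurosporine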
In short: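 AC50 derived by standard Hill fit of concentration-response data, normalized between DMSO basal and 10 uM staurosporine as 100% stimulation. Cells: primary rat kidney proximal tubule, 16 h treatment at 37 °C.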

[8] = molecular target: Cytochrome P450 3A4 (Homo sapiens) (UniProt P08684); experiment: qHTS Assay for Inhibitors and Substrates of Cytochrome P450 3A4 (AID 884); further: on the % scale 0 is the no-effect control and ±100 the full control effect; nearly all actives have a fitted effect of over 50% in size
In short: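 Luminescent readout of luciferin produced by CYP3A4 (20 nM) dealkylation of Luciferin-PPXE, 25 uM (its KM). NADPH-driven reaction ran 60 min at RT after 10 min compound preincubation; data scaled to 57 uM ketoconazole as 100% inhibition.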

[9] = Cell Viability - LYMP2-001 (AID 921);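 further: cells exposed to compound for 24 h at 37 °C; 0% = DMSO only and full inhibition = tetraoctylammonium bromide control wells; nearly all actives have a fitted effect of over 70% in size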
In short: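 Steps: seed 2500 lymphoblastoid cells/well; 5 hr, 37 C; add compound; 24 hr, 37 C; CellTiter-Glo reagent, 30 min room temperature; read luminescence. Concentration-response modeled by Hill equation for AC50.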

[10] = MultiTox-Fluor Cytotoxicity Assay - LYMP1-001 - Live Cells (AID 947);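 further: 0% = DMSO only and full inhibition = tetraoctylammonium bromide control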
[11] = Cell Viability - LYMP1-002 - Assay at 16 hr (AID 948);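 further: 0% = DMSO alone and full effect = 92 µM tetraoctylammonium bromide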
In short: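 Seed 2500 LYMP1-002 cells per well in complete medium and hold 5 hr at 37 C. Add compound across a concentration series and incubate 16 hr at 37 C. Add CellTiter-Glo, wait 30 min at room temperature, read luminescence.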

[12] = MultiTox-Fluor Cytotoxicity Assay - LYMP1-002 - Live Cells (AID 955); further: on the % scale 0 is the no-effect control and ±100 the full control effect
In short: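 Cells were seeded at 2500 per well and incubated 5 hr. Compounds were then added for 16 hr at 37 C, followed by MultiTox-Fluor reagent for 60 min at room temperature and fluorescence reading of viable-cell protease signal.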

[13] = MultiTox-Fluor Cytotoxicity Assay - LYMP1-002 - Dead Cells (AID 960); further: nearly all actives have a fitted effect of over 60% in size
In short: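 Cells were plated, rested 5 hr, then treated with compound dilution series for 16 hr at 37 C. After adding substrate reagent and 60 min at room temperature, dead-cell protease fluorescence gave concentration-response curves fitted by the Hill equation.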

[14] = MultiTox-Fluor Cytotoxicity Assay - LYMP1-003 - Dead Cells (AID 961); further: nearly all actives have a fitted effect of over 70% in size
In short: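 LYMP1-003 lymphoblastoid, 2500 cells/well, 5 hr settle then 16 hr cpd at 37 C; MultiTox-Fluor reagent 60 min RT; Ex/Em 485/520 dead-cell signal; norm. DMSO = 0%, 15 uM tetraoctylammonium bromide = 100%; Hill AC50.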

[15] = Cell Viability - LYMP1-003 - Assay at 24 hr (AID 963);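 further: plate controls were DMSO only for no effect and tetraoctylammonium bromide positive control for full effect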
In short: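 Cytotoxicity is scored as a concentration-dependent fall in ATP-linked luciferase signal in human lymphoblastoid LYMP1-003 cells treated 24 hr at 37 C in complete culture medium.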

[16] = Cell Viability - LYMP1-003 - Assay at 40 hr (AID 964); further: on the % scale 0 is the no-effect control and ±100 the full control effect; nearly all actives have a fitted effect of over 60% in size
In short: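 Luminescent ATP signal (CellTiter-Glo) served as the viability read-out after 40 hr compound treatment of human lymphoblastoid LYMP1-003 cells at 37 C. Decreases in ATP were fitted with the Hill equation to give AC50.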

[17] = Cell Viability - LYMP2-003 (AID 965);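 further: cells exposed to compounds for 24 h before reading; 0% = DMSO only and full effect = 92 µM tetraoctylammonium bromide; nearly all actives have a fitted effect of over 50% in size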
In short: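 Seed 2500 lymphoblastoid cells/well; incubate 5 hr, 37 C; add compounds; incubate 24 hr, 37 C; add CellTiter-Glo, 30 min RT; read luminescence. AC50 from Hill fit.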

[18] = MultiTox-Fluor Cytotoxicity Assay - LYMP1-003 - Live Cells (AID 962);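 further: cells exposed to compound for 16 hours at 37 °C; 0% = DMSO only and full loss = 92 µM tetraoctylammonium bromide; cytotoxic hits lower the live-cell protease signal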
In short: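 Acute cytotoxicity is scored as a drop in live-cell protease activity in human lymphoblastoid LYMP1-003 cells after 16 hr compound exposure at 37 C. AC50 values come from Hill-equation modelling of concentration-response data.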

[19] = MultiTox-Fluor Cytotoxicity Assay - LYMP1-001 - Dead Cells (AID 946)
In short: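 Seed 2500 LYMP1-001 cells/well, incubate 5 hr at 37 C; add compound, 16 hr at 37 C; add MultiTox-Fluor reagent, 60 min RT; read dead-cell fluorescence Ex/Em=485/520. Normalize to DMSO and 15 uM tetraoctylammonium bromide.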

[20] = molecular target: Cytochrome P450 3A4 (Homo sapiens) (UniProt P08684); experiment: qHTS Assay for Activators of Cytochrome P450 3A4 (AID 885); further: nearly all actives have a fitted effect of over 65% in size
In short: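 Activators are scored by enhanced luminescence from CYP3A4 conversion of luciferin-PPXE (25uM, equal to KM) to luciferin, after 60 min at RT with an NADPH-regenerating system.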

Cytochrome P450 3A4 (Homo sapiens), sequence (P08684 whole entry, looked up): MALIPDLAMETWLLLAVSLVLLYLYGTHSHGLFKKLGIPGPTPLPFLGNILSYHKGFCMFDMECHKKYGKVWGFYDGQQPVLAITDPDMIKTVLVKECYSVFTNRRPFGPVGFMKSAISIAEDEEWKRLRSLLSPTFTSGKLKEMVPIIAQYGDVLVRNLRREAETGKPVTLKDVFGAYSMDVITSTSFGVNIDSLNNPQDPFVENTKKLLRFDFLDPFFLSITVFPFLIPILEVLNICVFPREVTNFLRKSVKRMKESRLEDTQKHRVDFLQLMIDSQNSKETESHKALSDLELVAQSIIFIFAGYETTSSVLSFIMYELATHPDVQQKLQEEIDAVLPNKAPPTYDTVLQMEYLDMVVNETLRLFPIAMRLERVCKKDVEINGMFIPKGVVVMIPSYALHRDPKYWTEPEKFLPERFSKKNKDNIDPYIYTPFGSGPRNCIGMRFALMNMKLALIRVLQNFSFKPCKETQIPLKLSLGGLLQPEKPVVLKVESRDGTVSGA

CC(C)(C)c1ccc(OCC2CO2)cc1 (stereo unspecified)
inactive: caspase-3 activation [1] 1.34% | outcome [2] | caspase-3 activation [3] 0.475% | caspase-3 activation [4] -2.1% | outcome [5] | outcome [6] | Potency [7] | Potency [8] | Potency [9] | outcome [10] | outcome [11] | outcome [12] | outcome [13] | Potency [14] | Potency [15] | Potency [16] | Potency [17]

OC(CCl)CCl
inactive: caspase-3 activation [1] 2.07% | outcome [2] | caspase-3 activation [3] 1.01% | caspase-3 activation [4] 2.01% | outcome [5] | outcome [6] | Potency [7] | Potency [8] | Potency [9] | outcome [10] | outcome [11] | outcome [13] | Potency [14] | Potency [18] | Potency [16] | Potency [17]

CC(=O)OC(C)C
inactive: caspase-3 activation [1] 0.284% | outcome [2] | caspase-3 activation [3] 0.45% | caspase-3 activation [4] 0.887% | outcome [5] | outcome [6] | Potency [7] | Potency [8] | Potency [9] | outcome [19] | outcome [11] | outcome [12] | outcome [13] | Potency [14] | Potency [15] | Potency [16] | Potency [17]

C=C(C)C(N)=O
inactive: caspase-3 activation [1] -0.474% | outcome [2] | caspase-3 activation [3] -0.402% | caspase-3 activation [4] -0.593% | outcome [5] | outcome [6] | Potency [7] | Potency [8] | Potency [9] | outcome [19] | outcome [11] | outcome [12] | outcome [13] | Potency [15] | Potency [16] | Potency [17]

Cc1cc(C)cc(N)c1
inactive: caspase-3 activation [1] -0.679% | outcome [2] | caspase-3 activation [3] -0.0763% | caspase-3 activation [4] -0.185% | outcome [5] | outcome [6] | Potency [7] | Potency [8] | Potency [9] | outcome [19] | outcome [11] | outcome [12] | outcome [13] | Potency [14] | Potency [15] | Potency [16] | Potency [17]

C=CC(=O)NC(C)C
inactive: caspase-3 activation [1] 1.12% | outcome [2] | caspase-3 activation [3] 0.575% | caspase-3 activation [4] 2.01% | outcome [5] | outcome [6] | Potency [7] | Potency [8] | Potency [9] | outcome [10] | outcome [11] | outcome [12] | outcome [13] | Potency [14] | Potency [15] | Potency [16] | Potency [17]

Nc1cc(Cl)c([N+](=O)[O-])cc1O
inactive: caspase-3 activation [1] -0.0539% | outcome [2] | caspase-3 activation [3] 1.74% | caspase-3 activation [4] 5.51% | outcome [5] | outcome [6] | Potency [7] | outcome [20] | Potency [9] | outcome [19] | outcome [10] | outcome [11] | outcome [12] | outcome [13] | Potency [14] | Potency [18] | Potency [17]

CCN(CC)c1cccc(O)c1
inactive: caspase-3 activation [1] -0.898% | outcome [2] | caspase-3 activation [3] 2.1% | caspase-3 activation [4] 0.00739% | outcome [5] | outcome [6] | Potency [7] | outcome [20] | Potency [9] | outcome [19] | outcome [11] | outcome [12] | outcome [13] | Potency [14] | Potency [18] | Potency [16] | Potency [17]

Nc1cccc(N)c1
inactive: caspase-3 activation [1] 0.868% | outcome [2] | caspase-3 activation [3] 0.606% | caspase-3 activation [4] -1.72% | outcome [5] | outcome [6] | Potency [7] | outcome [20] | Potency [9] | outcome [19] | outcome [10] | outcome [11] | outcome [13] | Potency [14] | Potency [18] | Potency [15] | Potency [16] | Potency [17]

CC(C)CO
inactive: caspase-3 activation [1] 0.186% | outcome [2] | caspase-3 activation [3] -0.412% | caspase-3 activation [4] -2.74% | outcome [5] | outcome [6] | Potency [7] | Potency [9] | outcome [19] | outcome [10] | outcome [12] | outcome [13] | Potency [14] | Potency [18] | Potency [16] | Potency [17]

COc1cccc2sc(N)nc12
inactive: caspase-3 activation [1] 1.13% | outcome [2] | caspase-3 activation [3] 0.718% | caspase-3 activation [4] -1.25% | outcome [5] | outcome [6] | Potency [7] | outcome [20] | Potency [9] | outcome [19] | outcome [10] | outcome [11] | outcome [12] | Potency [14] | Potency [18] | Potency [15] | Potency [16] | Potency [17]

CN(C)CCCNCCCN
inactive: caspase-3 activation [1] -0.219% | outcome [2] | caspase-3 activation [3] -0.0657% | caspase-3 activation [4] 0.619% | outcome [5] | outcome [6] | Potency [7] | Potency [8] | outcome [19] | outcome [10] | outcome [11] | outcome [13] | Potency [14] | Potency [18] | Potency [16] | Potency [17]

CCCCC(CC)COC(=O)CCCCC(=O)OCC(CC)CCCC (stereo unspecified)
inactive: caspase-3 activation [1] 0.289% | outcome [2] | caspase-3 activation [3] -0.0264% | caspase-3 activation [4] 0.675% | outcome [5] | outcome [6] | Potency [7] | Potency [9] | outcome [19] | outcome [11] | outcome [12] | outcome [13] | Potency [14] | Potency [15] | Potency [17]

[O-]/[N+](=N\O)c1ccccc1
inactive: caspase-3 activation [1] -1.07% | outcome [2] | caspase-3 activation [3] -1.1% | caspase-3 activation [4] 2.95% | outcome [5] | outcome [6] | Potency [7] | Potency [9] | outcome [19] | outcome [10] | outcome [12] | outcome [13] | Potency [14] | Potency [15] | Potency [16] | Potency [17]

CCN(C(=O)N(CC)c1ccccc1)c1ccccc1
inactive: caspase-3 activation [1] 0.257% | outcome [2] | caspase-3 activation [3] 2.86% | caspase-3 activation [4] 0.606% | outcome [5] | outcome [6] | Potency [7] | Potency [8] | Potency [9] | outcome [11] | outcome [12] | outcome [13] | Potency [18] | Potency [15] | Potency [16] | Potency [17]

Nc1nc(CC(=O)O)cs1
inactive: caspase-3 activation [1] 0.647% | outcome [2] | caspase-3 activation [3] 0.956% | caspase-3 activation [4] -1.7% | outcome [5] | outcome [6] | Potency [7] | Potency [8] | Potency [9] | outcome [11] | outcome [12] | outcome [13] | Potency [14] | Potency [18] | Potency [15] | Potency [16] | Potency [17]
